Where “and” joins values, the source holds several entries; their conditions need not be identical. Identical values can stand only once. Inconclusive results are not listed. A call without a number means that no potency is given here. A structure can be active in one record and inactive in another. Calls of active or inactive are those of the source. Calls come from the whole dose curve.
biological target: Muscarinic acetylcholine receptor M1 (Homo sapiens) (UniProt P11229); test: Cholinergic receptor muscarinic 1 (CHRM1) small molecule antagonists, cell-based qHTS assay (AID 1963588); settings: CHRM1-CHO antagonist mode, calcium flux fluorescence; series mostly up to 61.5 µM; activity, negative = inhibition: at the top concentration; note: nearly all actives have a fitted effect of over 40% in size
Sequence (P11229 whole entry, looked up): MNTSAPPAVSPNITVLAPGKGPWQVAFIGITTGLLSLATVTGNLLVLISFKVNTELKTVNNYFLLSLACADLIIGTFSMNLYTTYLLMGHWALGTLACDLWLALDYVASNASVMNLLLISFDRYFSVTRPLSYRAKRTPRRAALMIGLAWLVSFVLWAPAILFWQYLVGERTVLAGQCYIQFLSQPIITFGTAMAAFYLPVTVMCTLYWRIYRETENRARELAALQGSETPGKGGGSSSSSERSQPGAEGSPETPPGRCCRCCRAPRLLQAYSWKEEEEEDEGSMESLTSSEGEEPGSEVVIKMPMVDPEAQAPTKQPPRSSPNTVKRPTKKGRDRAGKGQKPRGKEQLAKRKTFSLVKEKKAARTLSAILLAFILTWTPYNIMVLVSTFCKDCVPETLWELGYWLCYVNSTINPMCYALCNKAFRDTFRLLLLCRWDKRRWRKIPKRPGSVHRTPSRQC
Text: National Center for Advancing Translational Sciences [NCATS]
Division of Preclinical Innovation [DPI]
U.S. Environmental Protection Agency [EPA]
National Institutes of Environmental Health Sciences [NIEHS]
National Toxicology Program [NTP]
U.S. Food and Drug Administration [FDA]
The CHRM1 is a muscarinic receptor. This receptor plays a crucial role in learning and memory processes and has long been identified as a promising therapeutic target for the improvement of cognitive decline in Alzheimer's disease (AD). The CHRM1-CHO cell line stably expressing human muscarinic acetylcholine receptor M1 (CHRM1) can be used for screening agonists and antagonists of interactions between CHRM1 and its ligands. The CHRM1-CHO Calcium Flux Assay is a homogeneous fluorescence-based assay for detecting the intracellular calcium level using FDSS kinetic plate reader system.
Tox21 Assay Protocol Summary:
CHRM1-CHO cells were dispensed at 1000 cells/3uL/well in 1536-well black-clear bottom plates using a Multidrop Dispenser. After the assay plates were incubated at a 37 C/5% CO2 incubator for 18 h, 3 uL of Dye Loading Buffer was transferred to the assay plate by a Flying Reagent Dispenser. The assay plates were incubated at 37 C for 1h. For antagonist mode, 23 nL of compounds dissolved in DMSO, positive controls or DMSO only was transferred to the assay plate by a pin tool. After 5 min incubation at room temperature, 1.5 uL of acetylcholine at 50nM was added to each well. The fluorescence intensity in the plates was measured using FDSS 7000EX kinetic plate reader for 3 min at 1 sec intervals. Each test compound was measured at 15 concentrations in three independent runs.
Potency is the fitted concentration of half-maximal effect.

Compound	Potency	activity, negative = inhibition
Cc1cc(=O)[nH]c(C(C)C)n1	inactive	–
OCc1cccc(Oc2ccccc2)c1	inactive	–
O=C(O)CS	inactive	–
ClC1=C(Cl)C(Cl)(Cl)C(Cl)=C1Cl	inactive	–
CCCCCCOC(C)=O	inactive	–
c1ccc2c(c1)Cc1ccccc1-2	inactive	–
Cc1ccc([N+](=O)[O-])cc1N	inactive	–
COCCCN	inactive	–
COc1ccccc1O	inactive	–
CCn1c2ccccc2c2cc(N)ccc21	inactive	–
O=C1OC(c2ccc(O)cc2)(c2ccc(O)cc2)c2ccccc21	inactive	–
C=C(C)C(=O)OCC(C)O (stereo not given)	inactive	–
CC(C)CC(=O)CC(C)CC(C)C (stereo not given)	inactive	–
O=C(O)CN(CC(=O)O)CC(=O)O	inactive	–
CCCCCCCCC/C=C/CC1CC(=O)OC1=O (stereo not given)	–	-0.543% (inactive)
O=C(OCc1ccccc1)c1ccc(O)cc1	inactive	–
c1ccc2cc(Nc3ccc(Nc4ccc5ccccc5c4)cc3)ccc2c1	inactive	–
CN(C)c1ccc(C(=C2C=CC(=[N+](C)C)C=C2)c2ccccc2)cc1	4.72 µM (active) and inactive and 18.3 µM (active)	–
c1ccc2ccccc2c1	inactive	–
CC1=C(/C=C/C(C)=C/C=C/C(C)=C/C(=O)Nc2ccc(O)cc2)C(C)(C)CCC1	inactive	–

Compound	Potency	activity, negative = inhibition
CN(C)CCOC(=O)COc1ccc(Cl)cc1	inactive	–
CCCCCC1=CCCC1=O	inactive	–
Cc1ncc[nH]1	inactive	–
CCOCC(=O)O	inactive	–
CCCCCC1C(=O)CCC1CC(=O)OC (stereo not given)	–	-5.82% (inactive)
C=C(C)C(=O)OCCCCCC	–	77.4% (inactive)
COc1ccc(O)cc1	inactive	–
Cc1cc(C)c(C)cc1C	inactive	–
Cc1c(C(N)=O)cc([N+](=O)[O-])cc1[N+](=O)[O-]	inactive	–
O=C(Cl)c1c(Cl)c(Cl)c(C(=O)Cl)c(Cl)c1Cl	inactive	–
CCCCCCOCCO	inactive	–
CC[N+](CC)(CC(=O)Nc1c(C)cccc1C)Cc1ccccc1	inactive	–
CCCOC(=O)c1ccccc1	inactive	–
C=CC[N+](C)(C)CC=C	inactive	–
CCCCCCC(=O)O	inactive	–
Cc1ccc(S(=O)(=O)O)cc1	inactive	–
CN1C(=O)CC[C@H]1c1cccnc1	inactive	–
CC1(C)NC(=O)NC1=O	inactive	–
Cc1ccc(C(=O)O)o1	inactive	–
CN(C)CCOCCN(C)C	inactive	–

— PubChem BioAssay (Tox21)
